Drawing on PubChem BioAssay, this text covers growth inhibition, inhibition and outcome for 20 molecules.

A short description of assay [1]: antimalarial activity against Dd2 strain (AID 2302;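 active means growth inhibition above 50% at the single 2 µM test dose, taken to imply half-maximal potency below 2 µM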;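 further: 0% = DMSO untreated growth and 100% = chloroquine plus artemisinin killed control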). The conditions noted are these: P. falciparum Dd2 in RBCs, LDH growth readout, 72 h; at 2 µM; active compounds read high.
The nature of assay [2]: HepG2 cytotoxicity, primary screen, cytotoxicity control for P. falciparum antimalarial project, cell-based, ATP luminescence (AID 2303;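 active means inhibition above 50%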;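 further: 0% = DMSO wells and 100% = digitonin-killed cells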). The note with it: HepG2 viability, 24-48 h, at 10 µM, active compounds read high.
The target in assay [3] is L-lactate dehydrogenase (Plasmodium falciparum (isolate CDC / Honduras)) (UniProt Q27743). The assay is described as follows: PfLDH activity inhibition – cell lysate, 3D7 strain, counter-screen for P. falciparum growth inhibition project (AID 2304).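 Further: 0% = vehicle and 100% = reference inhibitor.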 The note with it: P. falciparum 3D7 crude extract, LDH APAD/NBT absorbance; at 2 µM; active compounds read high.
The nature of assay [4]: inhibition of 3D7 malaria parasite growth – strain 3D7 (AID 2306).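 Further: 0% = DMSO wells and 100% = chloroquine plus artemisinin control wells.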 The note with it: P. falciparum 3D7 erythrocytic growth, LDH absorbance, 72 h; at 2 µM; active compounds read high.
In assay [5] the target is Calcium-dependent protein kinase 1 (Plasmodium falciparum (isolate 3D7)) (UniProt P62344). Put plainly: PfCDPK1 kinase inhibitors, biochemical, TCAMS library (AID 1159585; cut-off not given, nearly all actives have IC50 up to about 0.98 µM;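 further: inhibitors leave more ATP so luminescence rises with inhibition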). The note with it: recombinant PfCDPK1, Kinase-Glo ATP depletion luminescence.
Assay [6] has as its target Plasmodium falciparum protein kinase 6 (PK6, PF3D7_1337100) (UniProt Q8IDW1). The assay is described as follows: PfPK6 kinase inhibitors, biochemical, TCAMS library (AID 1159586). The note with it: recombinant PfPK6, Kinase-Glo ATP depletion luminescence.
Assay [7] has as its target Protein kinase 7 (PK7), Plasmodium falciparum 3D7 (PF3D7_0213400) (UniProt Q7YTF7). The assay is described as follows: inhibition of Plasmodium PK7 catalytic activity – biochemical, TCAMS antimalarial set, Kinase-Glo luminescence (AID 1159587). The conditions noted are these: recombinant PfPK7, Kinase-Glo ATP depletion luminescence. On the technique in general: In Kinase-Glo more light means more ATP remaining.

Assay [8] concerns the target Calcium-dependent protein kinase 4 (Plasmodium falciparum (isolate 3D7)) (UniProt Q8IBS5). The assay is described as follows: PfCDPK4 kinase inhibitors, biochemical, TCAMS library (AID 1159588; cut-off not given, nearly all actives have IC50 up to about 0.91 µM). The note with it: recombinant PfCDPK4, Kinase-Glo ATP depletion luminescence.

A number with no mark means an inactive call. For some of these results: Potency and affinity values are given separately. Calls of active or inactive are those of the source. Unless noted, how the calls were made is not given here.

Chain of Plasmodium falciparum protein kinase 6 (PK6, PF3D7_1337100) (Q8IDW1 1-305): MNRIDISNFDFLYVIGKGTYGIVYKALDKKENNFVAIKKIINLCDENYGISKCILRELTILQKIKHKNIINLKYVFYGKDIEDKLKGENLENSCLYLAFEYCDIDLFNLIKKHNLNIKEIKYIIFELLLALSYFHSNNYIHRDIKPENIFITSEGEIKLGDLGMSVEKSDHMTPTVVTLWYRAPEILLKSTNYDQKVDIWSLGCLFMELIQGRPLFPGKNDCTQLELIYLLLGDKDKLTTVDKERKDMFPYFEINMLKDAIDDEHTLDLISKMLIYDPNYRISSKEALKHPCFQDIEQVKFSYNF
Chain of L-lactate dehydrogenase (Plasmodium falciparum (isolate CDC / Honduras)) (Q27743 whole entry, looked up): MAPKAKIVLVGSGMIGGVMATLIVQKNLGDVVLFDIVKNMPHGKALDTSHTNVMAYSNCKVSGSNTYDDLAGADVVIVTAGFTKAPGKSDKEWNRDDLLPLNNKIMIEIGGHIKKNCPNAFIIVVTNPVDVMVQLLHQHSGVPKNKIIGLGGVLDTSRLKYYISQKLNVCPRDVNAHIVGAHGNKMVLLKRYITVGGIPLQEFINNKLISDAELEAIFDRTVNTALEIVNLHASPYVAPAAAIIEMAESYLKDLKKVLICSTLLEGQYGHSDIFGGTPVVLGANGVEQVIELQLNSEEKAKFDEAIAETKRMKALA
Chain of Calcium-dependent protein kinase 4 (Plasmodium falciparum (isolate 3D7)) (Q8IBS5 whole entry, looked up): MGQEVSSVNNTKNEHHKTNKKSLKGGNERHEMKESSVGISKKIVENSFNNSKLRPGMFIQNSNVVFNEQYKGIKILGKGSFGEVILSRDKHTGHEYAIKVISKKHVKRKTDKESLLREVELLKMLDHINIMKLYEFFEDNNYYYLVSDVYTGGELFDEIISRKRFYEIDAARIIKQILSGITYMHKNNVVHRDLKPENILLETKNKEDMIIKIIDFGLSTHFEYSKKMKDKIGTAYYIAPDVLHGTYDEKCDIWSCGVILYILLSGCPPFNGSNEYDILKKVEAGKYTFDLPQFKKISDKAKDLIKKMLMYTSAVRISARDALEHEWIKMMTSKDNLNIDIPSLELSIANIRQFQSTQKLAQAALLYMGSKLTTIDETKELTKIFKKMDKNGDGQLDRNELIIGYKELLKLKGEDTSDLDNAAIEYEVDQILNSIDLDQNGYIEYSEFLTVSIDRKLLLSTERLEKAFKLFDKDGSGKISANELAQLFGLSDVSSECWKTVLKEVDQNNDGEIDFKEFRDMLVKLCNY
Chain of Calcium-dependent protein kinase 1 (Plasmodium falciparum (isolate 3D7)) (P62344 whole entry, looked up): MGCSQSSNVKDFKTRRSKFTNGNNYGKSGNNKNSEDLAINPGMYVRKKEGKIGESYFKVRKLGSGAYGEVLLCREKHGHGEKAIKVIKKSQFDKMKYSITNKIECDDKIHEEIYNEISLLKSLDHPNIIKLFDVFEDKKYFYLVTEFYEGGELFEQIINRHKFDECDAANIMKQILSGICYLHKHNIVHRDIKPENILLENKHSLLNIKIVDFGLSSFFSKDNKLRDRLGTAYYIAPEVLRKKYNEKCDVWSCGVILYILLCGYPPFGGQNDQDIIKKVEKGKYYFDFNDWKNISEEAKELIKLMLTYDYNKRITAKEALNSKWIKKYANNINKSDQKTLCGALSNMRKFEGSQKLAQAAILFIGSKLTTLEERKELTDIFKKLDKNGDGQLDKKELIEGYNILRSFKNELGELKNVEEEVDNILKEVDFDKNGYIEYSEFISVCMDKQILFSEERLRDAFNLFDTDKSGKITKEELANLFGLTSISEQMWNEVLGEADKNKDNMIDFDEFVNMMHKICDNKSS
Chain of Protein kinase 7 (PK7), Plasmodium falciparum 3D7 (PF3D7_0213400) (Q7YTF7 1-343): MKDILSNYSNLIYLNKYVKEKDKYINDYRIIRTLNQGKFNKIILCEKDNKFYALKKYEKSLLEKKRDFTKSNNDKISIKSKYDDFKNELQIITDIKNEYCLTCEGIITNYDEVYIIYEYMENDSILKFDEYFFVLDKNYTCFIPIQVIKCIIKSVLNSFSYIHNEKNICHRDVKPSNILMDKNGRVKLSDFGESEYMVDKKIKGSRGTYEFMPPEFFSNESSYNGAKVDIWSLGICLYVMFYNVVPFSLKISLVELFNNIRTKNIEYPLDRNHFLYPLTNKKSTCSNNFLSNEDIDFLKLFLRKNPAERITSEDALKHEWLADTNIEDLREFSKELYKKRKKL

As usually defined, the inhibition is the change of the read-out against control, counted positive when it falls. With `Fc1ccc2nc(-c3cccc(-c4cccc(CN5CCN(c6ccncc6)CC5)c4)c3)[nH]c2c1`, the values for the growth inhibition in assay [1] and in assay [4] were 99% (active) and 102% (active), respectively. The inhibition in assay [2] is 71% (active); in assay [3], 1%. Further, the outcome in assay [5], in assay [6], in assay [7] and in assay [8] was inactive.

In the case of `CCc1cn2c3c(cc(C(=O)N[C@@H](Cc4ccccc4)[C@H](O)CNC4CC4)cc13)N(CC)S(=O)(=O)CC2`, the growth inhibition was 99% (active) in assay [1] and 98% (active) in assay [4]. The inhibition in assay [2] is 13%; in assay [3] it was -3%. Moreover, the result in assay [5], in assay [6], in assay [7] and in assay [8] was inactive.

On to `CCCNCCc1ccc(NS(=O)(=O)c2cccc(-c3ccc(Cl)cc3)c2)cc1`, for which the values for the growth inhibition in assay [1] and in assay [4] were 36% and 101% (active), respectively. In addition, the inhibition was 36% in assay [2] and 0% in assay [3]. In addition, the outcome in assay [5], in assay [6], in assay [7] and in assay [8] was inactive.

As for `Cc1cc(N2CCCC2)nc(Nc2ccc(NC(=O)c3ccccc3C)cc2)n1`, the growth inhibition was 40% in assay [1] and 100% (active) in assay [4]. Moreover, the figures for the inhibition in assay [2] and in assay [3] were 22% and 2%, respectively. Further, the outcome in assay [5], in assay [6], in assay [7] and in assay [8] was inactive.

On to `C=C[C@]1(C)C[C@@H](OC(=O)NC(=O)C2CCN(C(=O)CSc3ccccc3)CC2)[C@]2(C)[C@H](C)CC[C@]3(CCC(=O)[C@H]32)[C@@H](C)[C@@H]1O`, for which the growth inhibition is 74% (active) in assay [1] and 93% (active) in assay [4]. The inhibition in assay [2] was -3%; in assay [3], 1%. Moreover, the result in assay [5], in assay [6], in assay [7] and in assay [8] was inactive.

Take `CS(=O)(=O)Nc1cccc(-c2cnc3[nH]cc(-c4cc(N)cc(C(=O)O)c4)c3c2)c1`: the growth inhibition in assay [1] and in assay [4] was 96% (active) throughout. For the same molecule, the inhibition in assay [2] is 40%; in assay [3], 0%. For the same molecule, the result in assay [5], in assay [6], in assay [7] and in assay [8] was inactive.

As for `COc1ccc2nccc(N3C[C@H]4C[C@@H]3CN4CCNCc3ccc4c(n3)NC(=O)CS4)c2n1`, the values for the growth inhibition in assay [1] and in assay [4] were 0% and 99% (active), respectively. In addition, the inhibition in assay [2] was 21%; in assay [3], 1%. Besides, the result in assay [5], in assay [6], in assay [7] and in assay [8] was inactive.

Take `O=C(Nc1ccccc1Cc1ccccc1)c1ccccc1C(F)(F)F`: the growth inhibition in assay [1] is 85% (active); in assay [4], 99% (active). In addition, the inhibition in assay [2] is 0%; in assay [3], 3%. Besides, the result in assay [5], in assay [6], in assay [7] and in assay [8] was inactive.

`CN(C)CCN(Cc1ccc(-c2ccc(CNCCc3ccccc3)cc2)nc1)C(=O)CCC1CCCC1`: the results for the growth inhibition in assay [1] and in assay [4] were 89% (active) and 96% (active), respectively. The inhibition was 98% (active) in assay [2] and -3% in assay [3]. Further, the outcome in assay [5], in assay [6], in assay [7] and in assay [8] was inactive.

Regarding `Fc1ccc2nc(-c3cccc(-c4cccc(CNCCN5CCNCC5)c4)c3)[nH]c2c1`, the growth inhibition in assay [1] is 4%; in assay [4] it was 94% (active). Also, the inhibition is 18% in assay [2] and -9% in assay [3]. Besides, the result in assay [5], in assay [6], in assay [7] and in assay [8] was inactive.

As to `O=c1ccc2ccc(F)cc2n1CCN1CCC(NCc2ccc(-c3ccccn3)s2)CC1`, the growth inhibition in assay [1] was 30%; in assay [4], 98% (active). In addition, the inhibition in assay [2] is -12%; in assay [3], -1%. Besides, the outcome in assay [5], in assay [6], in assay [7] and in assay [8] was inactive.

Take `CN(C)S(=O)(=O)c1ccc(C(=O)N(c2nc(-c3ccccc3)cs2)C2CCCCC2)cc1`: the figures for the growth inhibition in assay [1] and in assay [4] were 46% and 98% (active), respectively. In addition, the results for the inhibition in assay [2] and in assay [3] were 7% and -3%, respectively. The outcome in assay [5], in assay [6], in assay [7] and in assay [8] was inactive.

For `CCOc1cc(C(=O)NC2CC(C)(C)NC(C)(C)C2)ccc1-c1cc2cc(Cl)c(Cl)cc2[nH]1`, the growth inhibition is 46% in assay [1] and 101% (active) in assay [4]. In addition, the inhibition in assay [2] is 37%; in assay [3] it was -1%. In addition, the result in assay [5], in assay [6], in assay [7] and in assay [8] was inactive.

In the case of `Cn1c(Nc2cc(C(C)(C)C)on2)nc2cc(Nc3ccnc(Nc4ccc(CS(C)(=O)=O)cc4)n3)ccc21`, the growth inhibition in assay [1] was 68% (active); in assay [4], 101% (active). Also, the results for the inhibition in assay [2] and in assay [3] were 37% and -1%, respectively. The outcome in assay [5], in assay [6], in assay [7] and in assay [8] was inactive.

For `O=C(NC1CCN(CCC[C@]2(c3ccc(Cl)c(Cl)c3)CCCN(C(=O)c3ccccc3)C2)CC1)c1ccc(F)cc1`, the growth inhibition in assay [1] was 68% (active); in assay [4] it was 90% (active). Also, the inhibition was 52% (active) in assay [2] and -1% in assay [3]. Besides, the result in assay [5], in assay [6], in assay [7] and in assay [8] was inactive.

`COc1ccc(NCc2cccc(-c3cccc(CNCCc4ccccc4)c3)c2)cc1`: the growth inhibition in assay [1] was 14%; in assay [4] it was 96% (active). In addition, the inhibition was 41% in assay [2] and 0% in assay [3]. The outcome in assay [5], in assay [6], in assay [7] and in assay [8] was inactive.

On to `Cc1[nH]c(C)c(-c2ccc(-c3ccc(Cl)cc3)nc2)c(=O)c1Cl`, for which the values for the growth inhibition in assay [1] and in assay [4] were 96% (active) and 95% (active), respectively. For the same molecule, the values for the inhibition in assay [2] and in assay [3] were 8% and 3%, respectively. Further, the result in assay [5], in assay [6], in assay [7] and in assay [8] was inactive.

Take `COc1cc(Cc2cnc(N)nc2N)ccc1OCc1ccc(-c2ccccc2C#N)cc1`: the growth inhibition in assay [1] is 3%; in assay [4], 93% (active). The inhibition in assay [2] is 32%; in assay [3] it was 6%. Moreover, the result in assay [5], in assay [6], in assay [7] and in assay [8] was inactive.

`COc1ccc(-n2nc(C)cc2C(=O)NCc2ccc(-c3c(C)noc3C)cc2)cc1`: the growth inhibition in assay [1] was 92% (active); in assay [4], 101% (active). The inhibition in assay [2] and in assay [3] was 3% throughout. The outcome in assay [5], in assay [6], in assay [7] and in assay [8] was inactive.

With `Cc1cc(C(=O)CN2C(=O)NC(C)(c3ccc4ccccc4c3)C2=O)c(C)n1Cc1ccco1` (stereo not given), the growth inhibition in assay [1] is 71% (active); in assay [4], 97% (active). Further, the inhibition in assay [2] was 12%; in assay [3] it was 1%. The result in assay [5], in assay [6], in assay [7] and in assay [8] was inactive.
